The source of these data is ChEMBL document CHEMBL4513216, “Probing the Open Global Health Chemical Diversity Library for Multistage-Active Starting Points for Next-Generation Antimalarials” (ACS Infect Dis, 2020).

Structures are written as SMILES. In all, about 68,000 compounds went through this assay and about 2,700 (4%) showed an effect of 50% or more. The entries come from a sample that favours strong results as a whole.

The assay relates to Plasmodium berghei. Briefly: Screen against P. berghei liver stage (PbLuc), transformed with Luciferase, at 2uM. The note with it: tested at 2 uM. In kind it is functional, HepG2.
Regarding `Cc1nn(C)c(N2CCOCC2)c1CNC1CCC(O)CC1` (configuration not stated), the INHIBITION is on record as -5.7%. Under `Nc1cc2c(nn1)CCN(C(=O)CC1CCCCC1)C2` stands 38.76%; under `Cc1ccc(C(=O)N2CCC3(CCN3c3ncccn3)C2)cn1` (configuration not stated), -55.08%; under `CC(C)Oc1cccc(C(=O)C2CCCN(C(=O)c3cncs3)C2)c1` (configuration not stated), 30.07%. Under `CCS(=O)(=O)NCc1nc(C)cc(N2CCCC2)n1` stands 53.61%; under `Cc1ccc(-c2nc(CN3CCn4c(C)nnc4C3)cs2)o1`, 42.58%. Under `CCCc1cc(CNc2cc(CCC)nc3ccnn23)on1` stands -15.75%; under `O=C(Cn1cnc(NC(=O)CC2CCCC2)n1)NCc1ccccc1`, 67.59%. For `CN(C)Cc1nnc2n1CCN(Cc1ccccn1)CC2`, the INHIBITION is reported as -16.67%. Under `CCCSCC(=O)N1C[C@H]2CC[C@@H](C1)N(Cc1ccccn1)C2=O` stands 60.9%; under `CN1CCOC[C@H]1c1nc(-c2ccc(F)cc2F)c[nH]1`, 3.55%; under `Cc1noc(C)c1S(=O)(=O)N1CCC(Oc2ccccn2)CC1`, -11.22%. Under `COc1cccc(CNc2c(C)cnc3c2c(=O)n(C)c(=O)n3C)c1` stands -9.49%. Under `CCN(CC)C(CNC(=O)c1cccnc1-n1cncn1)c1ccsc1` (configuration not stated) stands 28.81%; under `Cc1nc(C)c(C(=O)Nc2cccc(CN3CCC(CO)CC3)c2)o1`, -8.84%. Take `CC(C)c1cc(NC(=O)CNC2CCCN(c3cccnn3)C2)on1` (configuration not stated): the INHIBITION was 53.98%. Under `CN1CCN(c2ncnc3c2CCN(C(=O)c2cccn2C)CC3)CC1` stands -4.99%. Take `C=c1ncsc1=C1NN=C(C2CCCN2C(=O)CCn2ccc(C)n2)O1` (configuration not stated): the INHIBITION is listed as -16.2%. Consider `O=C(c1ccc(-n2cccn2)cc1Cl)N1CCCC(O)(CO)C1` (configuration not stated), for which the INHIBITION is given as 21.36%. With `O=C(Cn1ccc2ccc(Cl)cc21)NCc1ccc(C(=O)O)cc1`, the INHIBITION stood at 30.98%. Under `COc1cccc(-c2ccc3nc(C4CCN(C(C)=O)CC4)nn3c2)c1` stands -3.4%; under `COCCN1CCO[C@@H]2CN(C(=O)Cc3ccc(F)cc3)CC[C@@H]2C1`, 3.72%. Under `CCC[C@@H]1CN(C(=O)Cc2sc(C)nc2C)C[C@H]1C(=O)O` stands 53.55%; under `Fc1cnc(N2CCO[C@H]3[C@H](OCC4CCOCC4)CC[C@@H]32)nc1`, -39.98%.

Turning to `Cc1ncncc1C(=O)N1CCCN(Cc2ncc(Cl)n2C)CC1`, the INHIBITION is on record as -16.3%. `O=C(CCn1ccccc1=O)N1CCCC(COc2ccc(F)cc2)C1` (configuration not stated): the INHIBITION amounted to 8.25%. Under `CCc1ccc(C(=O)NCCNc2ncccn2)cc1` stands 56.02%; under `CN(Cc1ccncc1)C1CC2(CCN(c3ncc(F)cn3)CC2)C1`, -20.67%. Under `COc1ccc(-c2nc3c([nH]2)CCCNC3=O)cc1OC` stands 75.76%; under `Cc1ncnc2c1CCN(C(=O)c1ccncc1F)CC2`, 6.81%. Under `COc1ccccc1C1CNCCN1C(=O)c1ccc(F)cc1` (configuration not stated) stands -20.28%. As for `CCOCCN1CCN(CC(O)c2cc(Cl)ccc2Cl)CC1` (configuration not stated), the INHIBITION amounted to 50.61%. Under `Cn1ccnc1N1CCN(C(=O)Cc2ccc(Cl)cc2)CC1` stands 29.05%; under `CNC(=O)c1cccc(NC(=O)NC(C)CCc2cccn2C)c1C` (configuration not stated), -54.27%. Under `CC(NC(=O)NCCCn1cccn1)c1cccnc1` (configuration not stated) stands -8.05%; under `CC(C)n1ccnc1CN1CCOC(C)(C(=O)N2CCOCC2)C1` (configuration not stated), 13.58%. Under `Nc1ncccc1C(=O)NCc1cccc(Br)c1` stands -3.16%; under `O=C(CC1CC1)N1CCC2(CC1)C(=O)NCCN2Cc1ccccc1`, 52.36%. As for `O=C1N[C@@H]2CCN(C(=O)C3CC3)[C@@H]2C(=O)N1c1ccc(F)cc1`, the INHIBITION is reported as 34.24%. Under `NCC1CN(C(=O)c2cccc(-n3cccn3)c2)CCO1` (configuration not stated) stands 45.82%; under `CCn1cc(NC(=O)NC2CCCc3c2cnn3CCO)cn1` (configuration not stated), 56.57%. Under `COc1ccc(C(CC(=O)O)NC(=O)CCc2cccs2)cc1OC` (configuration not stated) stands 36.38%. Under `CN(C)S(=O)(=O)N1CCOC(c2cccc(-c3cncnc3)n2)C1` (configuration not stated) stands -12.93%; under `COc1ccnc(N2CCN(CC(=O)N3CCC(C)CC3)CC2)n1`, 39.72%.

In the case of `CC(=O)NC(Cc1c[nH]c2cc(F)ccc12)C(=O)Nc1nonc1C` (configuration not stated), the INHIBITION was found to be 46.43%.

`CCN1CCc2c(CNC(=O)c3nccn3C)cncc2C1`: the INHIBITION was 10.71%. Under `CCC(O)CN1CCN(C(=O)c2ccn(-c3cccc(F)c3)n2)CC1` (configuration not stated) stands 52.3%; under `CC[C@@H]1N(Cc2ccco2)CCC[C@]12CCC(=O)N2C`, 53.46%; under `CC(C)OCCn1nnnc1Cc1ccc(Br)cc1`, -21.99%.

Take `CN1CC(=O)N(c2cccc(F)c2)CC12CCN(S(=O)(=O)C1CC1)C2` (configuration not stated): the INHIBITION is -12.36%. As for `O=C(N[C@]12CC1CN(C(=O)c1ccco1)C2)c1ccoc1` (some centres not stated), the INHIBITION was 14.47%. Under `Cn1nc(Br)c2c(NCCNc3ncccn3)ncnc21` stands 33.11%; under `CCn1ccnc1CN1CCN(C(C)C(=O)NCc2ccco2)CC1` (configuration not stated), -17.18%; under `CC(C)N(C)S(=O)(=O)N1CCCC1CC(=O)c1cccs1` (configuration not stated), 2.71%. Under `O=C(C1CCCN(CCc2ccc3c(c2)CCO3)C1)N1CCCC1` (configuration not stated) stands -0.62%; under `Cc1cccc(CN2CCO[C@H]3[C@H](Oc4ccccn4)CC[C@@H]32)n1`, 64.44%. Under `c1ccc(CN2CCNCC(Cc3cnccn3)C2)cc1` (configuration not stated) stands 6.19%; under `CCn1cc(S(=O)(=O)Nc2nc3c(s2)CC(C)CC3)cn1` (configuration not stated), 32.56%.

On to `O=C(Cc1ccccc1Cl)NCCN1CCC(c2cccs2)CC1`, for which the INHIBITION is on record as 28.43%.

As to `Cc1ccc(C(=O)N2CCC(Oc3ccc(C)c(C)c3)CC2)c(=O)[nH]1`, the INHIBITION is -37.2%. For `CC(C)c1nnc2n1CCN(C(=O)c1cccc(C(F)(F)F)c1)C2`, the INHIBITION is 15.31%. With `O=C(NCC1CCCN1Cc1ccccc1)NCC1(O)CCC1` (configuration not stated), the INHIBITION is listed as -19.78%. Under `COc1c(CNCCNC(=O)c2ccccc2)c(C)nn1C` stands 33.82%. Under `Cc1cc(C)n(C2CN(CC(O)c3ccc(S(C)(=O)=O)cc3)C2)n1` (configuration not stated) stands -3.06%; under `COc1ccc(-c2nc(C(=O)NCC3CCOC3)cs2)cc1OC` (configuration not stated), 60.09%. Under `Cc1cc(C)nc(NCCCC(=O)NCCn2ccc3ccccc32)n1` stands -12.76%; under `Cc1ncc(CNCC(C)O)c2cc(C(=O)c3ccc(Br)cc3)oc12` (configuration not stated), -4.01%; under `CCCNC(=O)C(C)Oc1ccc(F)cc1` (configuration not stated), 23.68%.

For the compound `CC(C)C(c1cccnc1)N(C)C(=O)Cc1ccc(O)cc1` (configuration not stated), the INHIBITION is 39.44%. Under `CS(=O)(=O)CCN1CCSCC1c1ccc(Cl)cc1` (configuration not stated) stands 5.28%; under `c1csc(-c2nc(CN3CCOC(Cn4cncn4)C3)cs2)c1` (configuration not stated), 66.97%; under `CN(C)C(=O)COCC1CN(Cc2ccsc2)Cc2nccn2C1` (configuration not stated), 15.44%.

Regarding `CC1N(C)C(=O)COC12CCN(Cc1nccs1)CC2` (configuration not stated), the INHIBITION is -52.93%. Under `O=C1C[C@H]2[C@@H](CCN2C(=O)Cc2cccs2)N1Cc1cccnc1` stands 55.7%.

As to `Cn1ccc(C(=O)N2CCCC2c2cc[nH]n2)n1` (configuration not stated), the INHIBITION amounted to 16.43%. With `CC(Cc1ccccc1F)C(=O)Nc1ccc(OCCC(N)=O)cc1` (configuration not stated), the INHIBITION came out at -11.88%. Under `CC(=O)N1CC(=O)N(c2cnn(C)c2)CC12CCN(CC1CC1)C2` (configuration not stated) stands -7.82%; under `CC[C@@H]1N(Cc2nccs2)CCC[C@]12CCC(=O)N2C`, 45.22%; under `O=C(NCCn1cccn1)c1nnc2ccccc2n1`, 7.42%. `O=C(CN1CCCC(c2ncc[nH]2)C1)NCC(F)(F)F` (configuration not stated): the INHIBITION worked out at 51.23%. Regarding `CCc1csc(CCNC(=O)CC2CCN(C(C)C)CC2)n1`, the INHIBITION is listed as -2.5%. Under `Nc1ncccc1CN1CCCn2nc(CCC(=O)NC3CC3)cc2C1` stands 26.82%; under `CS(=O)(=O)N1CC[C@]2(O)CCN(CCCC(=O)c3ccccc3)C[C@@H]2C1`, -30.08%; under `Cc1cc(NS(=O)(=O)CC2CCCCO2)ccc1F` (configuration not stated), -40.47%. As to `Cc1cnn(CCNCC(O)COc2ccc(Cl)cc2Cl)c1` (configuration not stated), the INHIBITION came to 23.94%. Under `COC1CN(C(=O)NC2CCCC2)CCC(=O)N(C)c2ccccc21` (configuration not stated) stands 15.96%; under `O=C(COc1ccc2cccnc2c1)N1CCN[C@H]2CS(=O)(=O)C[C@H]21`, -7.4%; under `O=C(c1ccccn1)N1Cc2nccn2CC(COc2cccnc2)C1` (configuration not stated), -28.34%.

As for `CC(C)(CO)CCCNC(=O)NC1(c2cccc(F)c2)CC1`, the INHIBITION worked out at 57.16%. As for `CC(C)(CO)CCCNC(=O)NC1(C)Cc2ccccc2C1`, the INHIBITION stood at 29.87%. Take `c1cc(CCNc2ccc(CC3CCNC3)cn2)ccn1` (configuration not stated): the INHIBITION is given as -6.19%.

`CCCc1cc(CN(C)C2CC(C)(C)NC(C)(C)C2)n[nH]1`: the INHIBITION turned out to be 62.51%.

For the compound `OC1(CN2CCC(Cc3ncccn3)CC2)CCCCC1`, the INHIBITION is on record as -9.61%. Under `COCCC1(CNC(=O)NCC2CCC2)CCC1` stands 29.43%; under `COCCN1CCC(CNC(=O)C2(c3cc(C)cc(C)c3)CCC2)C1` (configuration not stated), -36.13%. Under `CCN1CCN(C2CCN(Cc3cc(C)on3)CC2)C1=O` stands -14.11%; under `CCN(Cc1c(F)cccc1F)Cn1nc(C)c2c(C)onc2c1=O`, 62.13%. Under `CNC(=O)C(C)CNC(=O)c1coc(COc2cccc(F)c2F)n1` (configuration not stated) stands 16.32%; under `CN1CCOC(CNC(=O)COc2ccc(F)cc2F)C1` (configuration not stated), -7.88%; under `Cn1cc(C(=O)OCC(N)=O)c(-c2ccc(F)cc2F)n1`, 19.59%. `CN(C)c1ccc(NC(=O)CN2CCS(=O)(=O)CC2)cn1`: the INHIBITION was 71.64%. Under `CC(C)c1noc(CNc2ccc(OC(F)F)cc2OC(F)F)n1` stands -70.61%; under `Cc1ccsc1CN1CCC(n2cc(C(O)c3ccccc3)nn2)CC1` (configuration not stated), -6.04%. Under `N#CCCN(Cc1ccco1)C(=O)c1ccc(OCC2CC2)cc1` stands -5.51%. Under `COc1cc(S(=O)(=O)N2CCc3ccc(Cl)cc32)cc(C(=O)O)c1OC` stands 6.3%; under `O=C1[C@H]2CN(Cc3ccccc3)C[C@H]2CN1c1cncnc1`, 37.15%. Consider `COCCC1(CNC(=O)NCC2CCCS2)CCCC1` (configuration not stated), for which the INHIBITION turned out to be 55.39%.
